Experimental data reported in ChEMBL document CHEMBL1961873, “Compounds: GSK PKIS; Assays: Nanosyn kinase panel” (2012).

Assays:
[1] = molecular target: Ribosomal protein S6 kinase alpha-6 (Homo sapiens) (UniProt Q9UK32); conditions: at 1 µM;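 also: each value is a mean inhibition of RSK4 from a GSK PKIS panel screen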
[2] = molecular target: T1, Serine/threonine-protein kinase Sgk1 (Homo sapiens) (UniProt O00141); conditions: at 0.1 µM
T1 sequence (whole entry): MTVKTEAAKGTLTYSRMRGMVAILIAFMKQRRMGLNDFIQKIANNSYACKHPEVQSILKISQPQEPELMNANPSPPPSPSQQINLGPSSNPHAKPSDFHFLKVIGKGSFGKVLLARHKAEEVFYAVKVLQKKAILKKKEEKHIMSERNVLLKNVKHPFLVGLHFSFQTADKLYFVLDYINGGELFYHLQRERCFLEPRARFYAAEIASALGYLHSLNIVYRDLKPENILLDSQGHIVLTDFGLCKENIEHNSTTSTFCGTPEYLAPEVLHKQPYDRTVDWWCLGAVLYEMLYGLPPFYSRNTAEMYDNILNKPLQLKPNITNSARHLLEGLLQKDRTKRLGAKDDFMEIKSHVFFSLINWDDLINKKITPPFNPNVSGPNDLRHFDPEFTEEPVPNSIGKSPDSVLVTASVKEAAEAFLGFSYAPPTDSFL

[3] = molecular target: T1, Serine/threonine-protein kinase Sgk1 (Homo sapiens); conditions: at 1 µM
[4] = molecular target: T2, Serine/threonine-protein kinase Sgk2 (Homo sapiens) (UniProt Q9HBY8); conditions: at 0.1 µM
T2 sequence (whole entry): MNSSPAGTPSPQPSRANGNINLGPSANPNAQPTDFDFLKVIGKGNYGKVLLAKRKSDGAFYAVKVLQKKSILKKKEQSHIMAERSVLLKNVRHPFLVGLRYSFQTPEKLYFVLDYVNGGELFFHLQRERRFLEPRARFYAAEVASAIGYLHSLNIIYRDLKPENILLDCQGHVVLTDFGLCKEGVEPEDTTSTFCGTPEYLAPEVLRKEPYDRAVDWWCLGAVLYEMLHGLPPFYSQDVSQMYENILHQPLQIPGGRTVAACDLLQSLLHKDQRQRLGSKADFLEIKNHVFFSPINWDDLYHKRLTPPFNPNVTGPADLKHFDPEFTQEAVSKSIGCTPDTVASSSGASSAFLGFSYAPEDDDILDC

[5] = molecular target: T2, Serine/threonine-protein kinase Sgk2 (Homo sapiens); conditions: at 1 µM
[6] = molecular target: T3, Serine/threonine-protein kinase Sgk3 (Homo sapiens) (UniProt Q96BR1); conditions: at 0.1 µM
T3 sequence (whole entry): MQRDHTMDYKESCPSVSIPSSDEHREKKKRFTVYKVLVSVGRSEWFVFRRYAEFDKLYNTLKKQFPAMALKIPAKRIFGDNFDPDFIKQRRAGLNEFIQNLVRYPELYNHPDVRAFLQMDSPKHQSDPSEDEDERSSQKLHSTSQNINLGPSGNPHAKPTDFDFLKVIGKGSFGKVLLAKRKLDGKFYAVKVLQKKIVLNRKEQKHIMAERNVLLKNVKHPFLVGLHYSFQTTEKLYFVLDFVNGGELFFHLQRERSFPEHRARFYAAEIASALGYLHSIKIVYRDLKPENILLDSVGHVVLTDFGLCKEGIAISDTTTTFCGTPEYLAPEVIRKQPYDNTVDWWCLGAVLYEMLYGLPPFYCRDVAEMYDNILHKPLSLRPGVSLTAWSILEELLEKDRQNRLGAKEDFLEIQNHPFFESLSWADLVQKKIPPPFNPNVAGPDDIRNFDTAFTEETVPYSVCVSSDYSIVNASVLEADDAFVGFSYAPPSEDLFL

[7] = molecular target: T3, Serine/threonine-protein kinase Sgk3 (Homo sapiens); conditions: at 1 µM
[8] = molecular target: 5'-AMP-activated protein kinase catalytic subunit alpha-1 (Homo sapiens) (UniProt Q13131); conditions: at 0.1 µM
[9] = molecular target: 5'-AMP-activated protein kinase catalytic subunit alpha-1 (Homo sapiens) (UniProt Q13131); conditions: at 1 µM
[10] = molecular target: 5'-AMP-activated protein kinase catalytic subunit alpha-2 (Homo sapiens) (UniProt P54646); conditions: at 0.1 µM
[11] = molecular target: 5'-AMP-activated protein kinase catalytic subunit alpha-2 (Homo sapiens) (UniProt P54646); conditions: at 1 µM
[12] = molecular target: T4, NUAK family SNF1-like kinase 1 (Homo sapiens) (UniProt O60285); conditions: at 0.1 µM
T4 sequence (whole entry): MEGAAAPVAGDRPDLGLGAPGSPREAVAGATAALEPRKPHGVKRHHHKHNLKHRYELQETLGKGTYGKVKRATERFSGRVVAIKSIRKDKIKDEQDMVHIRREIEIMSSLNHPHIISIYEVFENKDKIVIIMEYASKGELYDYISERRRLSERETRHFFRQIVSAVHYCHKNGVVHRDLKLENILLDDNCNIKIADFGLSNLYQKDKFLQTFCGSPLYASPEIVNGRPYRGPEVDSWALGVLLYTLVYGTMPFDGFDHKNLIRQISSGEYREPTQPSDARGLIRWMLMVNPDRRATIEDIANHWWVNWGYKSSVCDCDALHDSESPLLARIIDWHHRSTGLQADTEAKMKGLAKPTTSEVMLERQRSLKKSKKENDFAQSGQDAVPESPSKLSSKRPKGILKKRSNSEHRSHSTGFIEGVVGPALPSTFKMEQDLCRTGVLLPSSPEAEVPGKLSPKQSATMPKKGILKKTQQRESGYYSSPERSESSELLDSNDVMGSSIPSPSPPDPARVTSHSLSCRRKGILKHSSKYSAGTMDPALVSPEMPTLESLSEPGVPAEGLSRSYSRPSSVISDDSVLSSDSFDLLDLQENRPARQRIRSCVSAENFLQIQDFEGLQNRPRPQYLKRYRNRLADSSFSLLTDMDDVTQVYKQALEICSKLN

[13] = molecular target: T5, Serine/threonine-protein kinase BRSK1 (Homo sapiens) (UniProt Q8TDC3); conditions: at 0.1 µM
T5 sequence (whole entry): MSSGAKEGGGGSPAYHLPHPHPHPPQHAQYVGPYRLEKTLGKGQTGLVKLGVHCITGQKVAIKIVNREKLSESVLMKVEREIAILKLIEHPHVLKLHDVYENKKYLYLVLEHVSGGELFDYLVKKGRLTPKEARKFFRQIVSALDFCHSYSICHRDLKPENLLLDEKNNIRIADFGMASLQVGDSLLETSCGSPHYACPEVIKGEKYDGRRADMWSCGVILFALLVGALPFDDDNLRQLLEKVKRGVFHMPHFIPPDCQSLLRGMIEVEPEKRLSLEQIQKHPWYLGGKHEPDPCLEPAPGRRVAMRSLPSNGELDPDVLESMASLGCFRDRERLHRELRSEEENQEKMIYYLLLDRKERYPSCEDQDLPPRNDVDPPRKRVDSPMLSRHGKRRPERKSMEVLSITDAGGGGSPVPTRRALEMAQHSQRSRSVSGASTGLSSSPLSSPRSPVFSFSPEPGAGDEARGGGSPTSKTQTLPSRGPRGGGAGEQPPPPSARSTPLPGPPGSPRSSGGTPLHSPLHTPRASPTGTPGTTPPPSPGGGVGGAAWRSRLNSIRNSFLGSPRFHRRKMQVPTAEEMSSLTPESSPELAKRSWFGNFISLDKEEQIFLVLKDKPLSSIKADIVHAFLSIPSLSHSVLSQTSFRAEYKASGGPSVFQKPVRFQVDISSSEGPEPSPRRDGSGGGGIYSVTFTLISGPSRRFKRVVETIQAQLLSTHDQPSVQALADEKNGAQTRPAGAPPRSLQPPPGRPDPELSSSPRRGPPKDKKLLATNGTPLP

[14] = molecular target: T5, Serine/threonine-protein kinase BRSK1 (Homo sapiens); conditions: at 1 µM
[15] = molecular target: T6, Serine/threonine-protein kinase BRSK2 (Homo sapiens) (UniProt Q8IWQ3); conditions: at 0.1 µM
T6 sequence (whole entry): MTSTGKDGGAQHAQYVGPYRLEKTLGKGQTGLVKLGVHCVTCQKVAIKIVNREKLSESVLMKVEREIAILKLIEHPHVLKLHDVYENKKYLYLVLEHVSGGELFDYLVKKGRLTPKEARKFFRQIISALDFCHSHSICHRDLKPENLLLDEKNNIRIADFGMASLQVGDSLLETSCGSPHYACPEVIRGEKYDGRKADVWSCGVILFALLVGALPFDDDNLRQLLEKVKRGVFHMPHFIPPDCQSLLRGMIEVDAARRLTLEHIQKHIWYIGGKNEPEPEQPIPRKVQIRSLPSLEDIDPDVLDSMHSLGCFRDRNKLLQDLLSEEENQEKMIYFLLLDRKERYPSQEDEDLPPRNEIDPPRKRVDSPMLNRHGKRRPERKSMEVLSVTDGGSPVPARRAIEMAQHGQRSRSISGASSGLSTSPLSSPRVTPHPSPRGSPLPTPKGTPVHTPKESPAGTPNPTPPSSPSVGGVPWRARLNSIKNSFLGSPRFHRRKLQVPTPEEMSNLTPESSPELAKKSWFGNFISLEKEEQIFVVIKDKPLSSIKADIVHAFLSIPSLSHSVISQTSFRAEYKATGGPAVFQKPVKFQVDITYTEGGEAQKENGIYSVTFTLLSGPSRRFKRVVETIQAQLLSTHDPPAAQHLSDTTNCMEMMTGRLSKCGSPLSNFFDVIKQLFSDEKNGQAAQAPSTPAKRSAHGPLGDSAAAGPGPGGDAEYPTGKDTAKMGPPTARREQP

[16] = molecular target: T6, Serine/threonine-protein kinase BRSK2 (Homo sapiens); conditions: at 1 µM
[17] = molecular target: Calcium/calmodulin-dependent protein kinase type 1D (Homo sapiens) (UniProt Q8IU85); conditions: at 0.1 µM
[18] = molecular target: Calcium/calmodulin-dependent protein kinase type 1D (Homo sapiens) (UniProt Q8IU85); conditions: at 1 µM
[19] = molecular target: Calcium/calmodulin-dependent protein kinase type II subunit alpha (Homo sapiens) (UniProt Q9UQM7); conditions: at 0.1 µM;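 also: reported values are averages (mean inhibition of CAMK2A)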
[20] = molecular target: T4, NUAK family SNF1-like kinase 1 (Homo sapiens); conditions: at 1 µM

Chain of 5'-AMP-activated protein kinase catalytic subunit alpha-2 (Homo sapiens) (P54646 whole entry, looked up): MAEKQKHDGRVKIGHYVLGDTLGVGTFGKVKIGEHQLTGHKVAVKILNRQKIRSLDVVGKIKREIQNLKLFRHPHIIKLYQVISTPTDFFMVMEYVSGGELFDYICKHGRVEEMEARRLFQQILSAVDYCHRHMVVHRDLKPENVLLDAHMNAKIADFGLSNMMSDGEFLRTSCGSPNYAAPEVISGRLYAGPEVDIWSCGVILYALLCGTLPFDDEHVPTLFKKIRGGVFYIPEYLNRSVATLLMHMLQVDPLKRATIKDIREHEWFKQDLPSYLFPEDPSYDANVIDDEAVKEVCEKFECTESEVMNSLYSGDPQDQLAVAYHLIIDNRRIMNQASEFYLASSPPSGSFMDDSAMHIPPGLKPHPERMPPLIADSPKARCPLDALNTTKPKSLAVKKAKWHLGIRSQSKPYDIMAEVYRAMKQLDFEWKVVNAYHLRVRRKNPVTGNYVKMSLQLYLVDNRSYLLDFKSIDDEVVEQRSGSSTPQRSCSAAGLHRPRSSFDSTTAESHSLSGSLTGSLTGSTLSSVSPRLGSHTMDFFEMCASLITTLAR
Chain of 5'-AMP-activated protein kinase catalytic subunit alpha-1 (Homo sapiens) (Q13131 whole entry, looked up): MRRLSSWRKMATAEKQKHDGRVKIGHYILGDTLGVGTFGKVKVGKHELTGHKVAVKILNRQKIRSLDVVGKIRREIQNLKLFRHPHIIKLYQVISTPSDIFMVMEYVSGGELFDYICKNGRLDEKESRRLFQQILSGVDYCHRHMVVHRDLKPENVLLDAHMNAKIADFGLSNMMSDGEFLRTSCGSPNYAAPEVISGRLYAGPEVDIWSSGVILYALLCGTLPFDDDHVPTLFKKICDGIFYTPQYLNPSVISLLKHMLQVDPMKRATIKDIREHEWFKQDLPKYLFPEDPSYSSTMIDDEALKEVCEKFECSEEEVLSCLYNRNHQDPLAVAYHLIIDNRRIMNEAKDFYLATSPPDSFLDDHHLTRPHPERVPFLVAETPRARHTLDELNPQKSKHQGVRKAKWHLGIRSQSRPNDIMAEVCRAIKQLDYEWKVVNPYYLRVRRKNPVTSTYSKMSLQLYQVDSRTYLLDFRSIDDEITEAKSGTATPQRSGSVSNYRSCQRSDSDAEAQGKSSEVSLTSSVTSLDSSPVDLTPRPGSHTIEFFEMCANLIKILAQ
Chain of Calcium/calmodulin-dependent protein kinase type 1D (Homo sapiens) (Q8IU85 whole entry, looked up): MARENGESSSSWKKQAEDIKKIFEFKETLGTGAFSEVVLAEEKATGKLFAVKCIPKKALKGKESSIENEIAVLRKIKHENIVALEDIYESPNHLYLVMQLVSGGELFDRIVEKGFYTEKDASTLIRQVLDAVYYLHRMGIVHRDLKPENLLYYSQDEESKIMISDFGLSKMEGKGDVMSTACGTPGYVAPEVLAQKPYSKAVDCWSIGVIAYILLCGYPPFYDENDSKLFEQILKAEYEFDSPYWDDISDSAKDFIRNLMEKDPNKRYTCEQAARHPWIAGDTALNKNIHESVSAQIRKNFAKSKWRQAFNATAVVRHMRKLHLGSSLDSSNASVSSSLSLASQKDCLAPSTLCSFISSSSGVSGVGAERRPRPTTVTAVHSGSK
Chain of Calcium/calmodulin-dependent protein kinase type II subunit alpha (Homo sapiens) (Q9UQM7 whole entry): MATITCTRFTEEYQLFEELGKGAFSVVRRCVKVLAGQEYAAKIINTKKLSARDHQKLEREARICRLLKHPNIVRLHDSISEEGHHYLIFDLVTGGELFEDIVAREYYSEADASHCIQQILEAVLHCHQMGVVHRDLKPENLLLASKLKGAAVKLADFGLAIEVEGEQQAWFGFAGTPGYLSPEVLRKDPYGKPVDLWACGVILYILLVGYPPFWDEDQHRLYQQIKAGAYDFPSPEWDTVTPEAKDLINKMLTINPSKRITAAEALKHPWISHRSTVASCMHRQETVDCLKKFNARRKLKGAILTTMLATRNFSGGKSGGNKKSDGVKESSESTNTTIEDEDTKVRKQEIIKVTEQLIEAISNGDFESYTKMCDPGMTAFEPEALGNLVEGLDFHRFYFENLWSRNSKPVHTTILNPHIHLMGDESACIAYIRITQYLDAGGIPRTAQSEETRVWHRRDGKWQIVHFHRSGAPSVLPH
Chain of Ribosomal protein S6 kinase alpha-6 (Homo sapiens) (Q9UK32 whole entry): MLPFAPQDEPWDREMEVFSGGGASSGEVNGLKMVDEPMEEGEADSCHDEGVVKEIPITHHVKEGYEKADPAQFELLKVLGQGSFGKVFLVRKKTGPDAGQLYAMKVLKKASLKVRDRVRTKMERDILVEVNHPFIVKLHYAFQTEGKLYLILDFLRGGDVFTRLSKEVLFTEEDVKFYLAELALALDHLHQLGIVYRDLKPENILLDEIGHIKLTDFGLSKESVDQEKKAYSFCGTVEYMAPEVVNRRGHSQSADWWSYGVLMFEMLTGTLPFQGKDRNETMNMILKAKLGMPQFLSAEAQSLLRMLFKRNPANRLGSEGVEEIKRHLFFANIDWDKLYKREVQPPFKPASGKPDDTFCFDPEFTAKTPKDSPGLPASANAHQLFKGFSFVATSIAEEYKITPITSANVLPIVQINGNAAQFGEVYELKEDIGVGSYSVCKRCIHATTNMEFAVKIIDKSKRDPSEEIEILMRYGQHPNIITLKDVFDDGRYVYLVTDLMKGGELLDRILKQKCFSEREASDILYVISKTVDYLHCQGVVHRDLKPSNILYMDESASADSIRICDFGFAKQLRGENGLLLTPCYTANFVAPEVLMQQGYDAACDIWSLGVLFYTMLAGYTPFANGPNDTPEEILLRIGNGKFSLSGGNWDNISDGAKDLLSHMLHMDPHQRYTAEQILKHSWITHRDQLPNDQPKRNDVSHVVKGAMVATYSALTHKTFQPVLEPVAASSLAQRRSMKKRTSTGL

Question: Which inhibition [1] does the source give for COc1cccc(-n2ncc3c(N/N=C/c4cccc(F)c4)ncnc32)c1 here?
Answer: 3.07%

Question: And the inhibition [2]?
Answer: 1.3%

Question: And the inhibition [3]?
Answer: 2.87%

Question: And the inhibition [4]?
Answer: -1.45%

Question: What about the inhibition [5] of the same molecule?
Answer: 0.6%

Question: And the inhibition [6]?
Answer: -0.55%

Question: And the inhibition [7]?
Answer: 0.75%

Question: And the inhibition [8]?
Answer: 2.52%

Question: And the inhibition [9]?
Answer: 5.15%

Question: And the inhibition [10]?
Answer: 4.7%

Question: And the inhibition [11]?
Answer: 6.48%

Question: What about the inhibition [12] of the same molecule?
Answer: 3.92%

Question: And the inhibition [13]?
Answer: 2.83%

Question: And the inhibition [14]?
Answer: 13.7%

Question: What about the inhibition [15] of the same molecule?
Answer: 2.69%

Question: And the inhibition [16]?
Answer: 20.5%

Question: What about the inhibition [17] of the same molecule?
Answer: 0.51%

Question: What about the inhibition [18] of the same molecule?
Answer: 1.96%

Question: What about the inhibition [19] of the same molecule?
Answer: 1.19%

Question: Which results are given for CC(C)=Cc1cccc2c1/C(=N/Nc1ccc(S(N)(=O)=O)cc1)C(=O)N2?
Answer: inhibition [1]: 13.6%; inhibition [2]: 0.34%; inhibition [3]: 5.74%; inhibition [4]: -2.99%; inhibition [5]: 3.04%; inhibition [6]: 0.02%; inhibition [7]: 0.72%; inhibition [8]: 13.9%; inhibition [9]: 56.6%; inhibition [10]: 3.74%; inhibition [11]: 40.2%; inhibition [12]: 80.3%; inhibition [20]: 87.3%; inhibition [13]: 7.32%; inhibition [14]: 45%; inhibition [15]: 14.6%; inhibition [16]: 58.2%; inhibition [17]: 0.31%; inhibition [18]: 1.3%; inhibition [19]: 2.92%
